Laboratory results from PubChem BioAssay (Tox21).
Results filed as inconclusive are left out. The source made the active and inactive calls. The call rests on the fitted dose curve; in most records, active means well fitted curve in the direction sought with a large enough effect in the repeat runs; inconclusive means weak or mixed curves; inactive means no such curve, though single readings can be large; an effect the other way counts as inactive or inconclusive.

Experiments:
[1] = qHTS RealTime-Glo MT Cell Viability Assay in HepG2 cells - 40 hour (AID 1224870); further: nearly all actives have a fitted effect of over 50% in size
Outline: (§1)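 Real-time viability: cells seeded at 600 per well together with NanoLuc and cell-permeant prosubstrate, compounds added after 5 h incubation. Luminescence tracked at 0, 8, 16, 24, 32 and 40 h of exposure.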

[2] = A CellTox Green Cytotoxicity Assay to monitor cytotoxicity in HEK293 cells - 40 hour (AID 1224871); further: nearly all actives have a fitted effect of over 45% in size
Outline: (§2)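 Fluorescence intensity, read at 0, 8, 16, 24, 32 and 40 h of compound treatment, reflected dye binding to DNA of dead HEK293 cells; compounds (23 nL, DMSO) were added 5 h after plating cells with reagent.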

[3] = qHTS RealTime-Glo MT Cell Viability Assay in HEK293 cells - 16 hour (AID 1224872); further: top concentration of the series differs between compounds; nearly all actives have a fitted effect of over 50% in size
Outline: (§3)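 Homogeneous bioluminescent viability format in HEK293 cells (600 cells/well). Following 5 h at 37 C/5% CO2, 23 nL compound was pintooled; the signal was measured repeatedly during 40 h incubation.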

[4] = qHTS RealTime-Glo MT Cell Viability Assay in HepG2 cells - 8 hour (AID 1224873); further: nearly all actives have a fitted effect of over 55% in size
Outline: as §1

[5] = qHTS RealTime-Glo MT Cell Viability Assay in HEK293 cells - 40 hour (AID 1224874); conditions: RealTime-Glo luminescence; max response: stronger effect = lower value; further: nearly all actives have a fitted effect of over 50% in size
Outline: (§4)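 Viable HEK293 cells reduce a cell-permeant prosubstrate; the product diffuses out and is consumed by NanoLuc in the medium to give light. Compounds went in after a 5 h incubation and plates were read over the treatment course.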

[6] = A CellTox Green Cytotoxicity Assay to monitor cytotoxicity in HepG2 cells - 16 hour (AID 1224876); further: nearly all actives have a fitted effect of over 45% in size
Outline: (§5)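 Using 1536-well format, dye-containing HepG2 suspension was seeded, allowed 5 h at 37 C/5% CO2, dosed by pintool with compounds, positive and negative controls, and imaged for fluorescence across 40 h.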

[7] = qHTS RealTime-Glo MT Cell Viability Assay in HepG2 cells - 32 hour (AID 1224877); further: nearly all actives have a fitted effect of over 55% in size
Outline: (§6)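 Cell number in HepG2 cultures estimated from NanoLuc luminescence generated by metabolic reduction of a prosubstrate by living cells. The homogeneous, nonlytic format allowed repeated reads at 0, 8, 16, 24, 32 and 40 h of compound exposure.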

[8] = A CellTox Green Cytotoxicity Assay to monitor cytotoxicity in HepG2 cells - 24 hour (AID 1224878); further: nearly all actives have a fitted effect of over 45% in size
Outline: as §5

[9] = A CellTox Green Cytotoxicity Assay to monitor cytotoxicity in HepG2 cells - 40 hour (AID 1224879); further: nearly all actives have a fitted effect of over 40% in size
Outline: as §5

[10] = qHTS RealTime-Glo MT Cell Viability Assay in HEK293 cells - 0 hour (AID 1224880); further: top concentration of the series differs between compounds; nearly all actives have a fitted effect of over 45% in size
Outline: as §4

[11] = A CellTox Green Cytotoxicity Assay to monitor cytotoxicity in HEK293 cells - 32 hour (AID 1224881); further: nearly all actives have a fitted effect of over 40% in size
Outline: as §2

[12] = A CellTox Green Cytotoxicity Assay to monitor cytotoxicity in HepG2 cells - 0 hour (AID 1224882); further: nearly all actives have a fitted effect of over 35% in size
Outline: as §5

[13] = A CellTox Green Cytotoxicity Assay to monitor cytotoxicity in HepG2 cells - 32 hour (AID 1224883); further: nearly all actives have a fitted effect of over 50% in size
Outline: as §5

[14] = A CellTox Green Cytotoxicity Assay to monitor cytotoxicity in HEK293 cells - 8 hour (AID 1224884); further: nearly all actives have a fitted effect of over 35% in size
Outline: as §2

[15] = qHTS RealTime-Glo MT Cell Viability Assay in HepG2 cells - 16 hour (AID 1224885); further: nearly all actives have a fitted effect of over 50% in size
Outline: as §6

[16] = qHTS RealTime-Glo MT Cell Viability Assay in HEK293 cells - 24 hour (AID 1224886)
Outline: as §3

[17] = qHTS RealTime-Glo MT Cell Viability Assay in HEK293 cells - 8 hour (AID 1224887)
Outline: as §4

[18] = A CellTox Green Cytotoxicity Assay to monitor cytotoxicity in HEK293 cells - 16 hour (AID 1224888); further: nearly all actives have a fitted effect of over 35% in size
Outline: as §2

[19] = qHTS RealTime-Glo MT Cell Viability Assay in HepG2 cells - 0 hour (AID 1224889); further: nearly all actives have a fitted effect of over 50% in size
Outline: as §6

[20] = A CellTox Green Cytotoxicity Assay to monitor cytotoxicity in HEK293 cells - 24 hour (AID 1224875)
Outline: as §2
On the % scale 0 is the no-effect control and ±100 the full control effect.

CCOC(=O)Nc1ccc2c(c1)N(C(=O)CCN1CCOCC1)c1ccccc1S2
inactive: Potency [1] | Potency [2] | Potency [3] | outcome [4] | max response [5] -6.68% | Potency [6] | Potency [7] | Potency [8] | Potency [9] | outcome [10] | Potency [11] | Potency [12] | Potency [13] | Potency [14] | outcome [15] | Potency [16] | Potency [17] | Potency [18] | Potency [19]

CCCCCCCCC=O
inactive: Potency [1] | Potency [2] | Potency [3] | outcome [4] | max response [5] -0.417% | Potency [20] | Potency [7] | outcome [10] | Potency [11] | Potency [12] | Potency [14] | outcome [15] | Potency [16] | Potency [17] | Potency [18] | Potency [19]

CC1=CC(=O)CCC1
inactive: Potency [1] | Potency [2] | Potency [3] | outcome [4] | max response [5] -3.69% | Potency [6] | Potency [7] | Potency [8] | Potency [9] | outcome [10] | Potency [11] | Potency [13] | Potency [14] | outcome [15] | Potency [16] | Potency [17] | Potency [18] | Potency [19]

COc1ccc(N=[N+]([O-])c2ccc(OC)cc2)cc1
inactive: Potency [1] | Potency [2] | Potency [3] | outcome [4] | Potency [20] | Potency [6] | Potency [7] | Potency [8] | Potency [9] | outcome [10] | Potency [11] | Potency [12] | Potency [13] | Potency [14] | outcome [15] | Potency [16] | Potency [17] | Potency [18] | Potency [19]

NCCN1CCNC1=O
inactive: Potency [1] | Potency [2] | Potency [3] | outcome [4] | Potency [20] | Potency [6] | Potency [7] | Potency [8] | Potency [9] | outcome [10] | Potency [11] | Potency [12] | Potency [13] | Potency [14] | outcome [15] | Potency [16] | Potency [17] | Potency [18]

O=S(=O)(c1cccc2cnccc12)N1CCCNCC1
inactive: Potency [1] | Potency [2] | Potency [3] | outcome [4] | max response [5] 8.06% | Potency [20] | Potency [6] | Potency [8] | outcome [10] | Potency [11] | Potency [12] | Potency [14] | Potency [16] | Potency [17] | Potency [18] | Potency [19]

CC(=O)CCc1ccc(O)cc1
inactive: Potency [1] | Potency [2] | Potency [3] | outcome [4] | max response [5] -1.37% | Potency [6] | Potency [7] | Potency [8] | Potency [9] | outcome [10] | Potency [11] | Potency [12] | Potency [13] | Potency [14] | outcome [15] | Potency [16] | Potency [17]

O=C1OC(=O)c2cc([N+](=O)[O-])ccc21
inactive: Potency [1] | Potency [2] | Potency [3] | outcome [4] | max response [5] 13% | Potency [6] | Potency [7] | Potency [8] | Potency [9] | outcome [10] | Potency [11] | Potency [12] | Potency [13] | Potency [14] | outcome [15] | Potency [16] | Potency [17]

Cc1nccn1CC1CCc2c(c3ccccc3n2C)C1=O (configuration not stated)
inactive: Potency [1] | Potency [2] | Potency [3] | outcome [4] | max response [5] -14.4% | Potency [6] | Potency [7] | Potency [8] | Potency [9] | outcome [10] | Potency [11] | Potency [12] | Potency [13] | Potency [14] | outcome [15] | Potency [16] | Potency [17] | Potency [19]

CCCCCCCCCCCCCCCCCCOCC(O)CO (configuration not stated)
inactive: Potency [1] | Potency [2] | Potency [3] | outcome [4] | max response [5] -20.9% | Potency [20] | Potency [7] | Potency [9] | Potency [11] | Potency [14] | outcome [15] | Potency [16] | Potency [17] | Potency [18] | Potency [19]

C[C@H](O)C(=O)Nc1c(I)c(C(=O)NC(CO)CO)c(I)c(C(=O)NC(CO)CO)c1I
inactive: Potency [1] | Potency [2] | Potency [3] | outcome [4] | max response [5] 4.24% | Potency [20] | Potency [6] | Potency [8] | Potency [9] | outcome [10] | Potency [11] | Potency [13] | Potency [14] | outcome [15] | Potency [16] | Potency [17] | Potency [19]

CCOC(=O)[C@H](CCc1ccccc1)N[C@@H](C)C(=O)N1CCC[C@H]1C(=O)O
inactive: Potency [1] | Potency [2] | Potency [3] | outcome [4] | max response [5] -0.439% | Potency [6] | Potency [7] | Potency [8] | Potency [9] | outcome [10] | Potency [11] | Potency [12] | Potency [13] | Potency [14] | outcome [15] | Potency [16] | Potency [17] | Potency [18] | Potency [19]

CCc1cc(S(=O)(=O)O)c2cc(C(C)C)cccc1-2
inactive: Potency [1] | Potency [2] | Potency [3] | outcome [4] | max response [5] 7.39% | Potency [6] | Potency [7] | Potency [8] | Potency [9] | outcome [10] | Potency [11] | Potency [12] | Potency [13] | Potency [14] | outcome [15] | Potency [16] | Potency [17] | Potency [18]

COc1cc(CCC(C)=O)ccc1O
inactive: Potency [1] | Potency [2] | Potency [3] | outcome [4] | max response [5] -0.231% | Potency [6] | Potency [7] | Potency [8] | Potency [9] | outcome [10] | Potency [11] | Potency [12] | Potency [13] | Potency [14] | outcome [15] | Potency [16] | Potency [17] | Potency [18] | Potency [19]

N#CCc1ccccc1[N+](=O)[O-]
inactive: Potency [1] | Potency [2] | Potency [3] | outcome [4] | Potency [20] | Potency [6] | Potency [7] | Potency [8] | Potency [9] | outcome [10] | Potency [11] | Potency [12] | Potency [13] | Potency [14] | outcome [15] | Potency [16] | Potency [17] | Potency [18] | Potency [19]

CC(C)(O)C(=O)c1ccc(OCCO)cc1
inactive: Potency [1] | Potency [2] | Potency [3] | outcome [4] | max response [5] 6.03% | Potency [6] | Potency [7] | Potency [8] | Potency [9] | outcome [10] | Potency [11] | Potency [12] | Potency [13] | Potency [14] | Potency [16] | Potency [17] | Potency [18] | Potency [19]

CCO[Si](C)(OCC)OCC
inactive: Potency [1] | Potency [2] | Potency [3] | outcome [4] | max response [5] 3.57% | Potency [6] | Potency [7] | Potency [8] | Potency [9] | outcome [10] | Potency [11] | Potency [12] | Potency [13] | Potency [14] | outcome [15] | Potency [16] | Potency [17] | Potency [18] | Potency [19]

COc1cc(O)cc(O)c1
inactive: Potency [1] | Potency [2] | Potency [3] | outcome [4] | max response [5] 2.03% | Potency [6] | Potency [7] | Potency [8] | Potency [9] | Potency [11] | Potency [12] | Potency [13] | Potency [14] | outcome [15] | Potency [16] | Potency [17] | Potency [18] | Potency [19]

CC(C)(C)OC(=O)N1C[C@@H](F)C[C@H]1C(=O)O
inactive: Potency [1] | Potency [2] | Potency [3] | outcome [4] | max response [5] 2.11% | Potency [6] | Potency [7] | Potency [8] | Potency [9] | outcome [10] | Potency [11] | Potency [12] | Potency [13] | Potency [14] | outcome [15] | Potency [16] | Potency [17] | Potency [19]

CCCCC=O
inactive: Potency [1] | Potency [2] | Potency [3] | outcome [4] | max response [5] 2.57% | Potency [6] | Potency [7] | Potency [8] | Potency [9] | Potency [11] | Potency [12] | Potency [13] | Potency [14] | outcome [15] | Potency [16] | Potency [17] | Potency [19]

COc1cc(C)cc(O)c1
inactive: Potency [1] | Potency [2] | Potency [3] | outcome [4] | max response [5] -14.5% | Potency [6] | Potency [8] | Potency [9] | Potency [11] | Potency [12] | Potency [13] | Potency [14] | outcome [15] | Potency [16] | Potency [17] | Potency [18] | Potency [19]
